Shown are actives, neighbours in structure and some others; about 19% of the full set was active somewhere.
TDP1 cell noCPT: qHTS for Inhibitors of human tyrosyl-DNA phosphodiesterase 1 (TDP1): qHTS in cells in absence of CPT; DT40 Tdp1-/- hTDP1 cells, no CPT, ATP luminescence, 48 h; Potency, µM (top dose mostly 46.2 µM), for inactives: at the highest dose activity change, negative = growth inhibition, usual class: inhibitors; 420,000 compounds, 15% hits; note: nearly all actives have a fitted effect of over 55% in size
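A cellular qHTS used chicken DT40 cells lacking endogenous Tdp1 but carrying stably transfected human TDP1. Compounds were applied without camptothecin, and cell growth kinetics were judged by ATP-dependent luminescence after ≥48 hr.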
TDP1 cell CPT: DT40-hTDP1 cell growth loss with CPT; AID 686979; 420,000 compounds, 12% hits; Potency, µM (series often up to 46.2 µM), for inactives: at the highest dose activity change, negative = growth inhibition, hits mostly inhibitors; chicken DT40 Tdp1-/-;hTDP1 cells + 20 nM CPT, ATP luminescence, 48 h; note: nearly all actives have a fitted effect of over 55% in size
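Cell growth measured by CellTiter-Glo luminescence after a minimum 48 h, 37 C compound exposure with 20 nM CPT in Tdp1-knockout DT40 cells stably expressing hTDP1, seeded 400/well; qHTS titration format.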
KB-V1 cytotox: KB-V1 MDR subline cytotoxicity; 400,000 compounds, 3.4% hits; AID 1347076; KB-V1 MDR cells viability, CellTiter-Glo, 72 h; Potency, µM (titrated, usually from 46.1 µM), usual class: cytotoxic; note: nearly all actives have a fitted effect of over 60% in size
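Cytotoxicity via CellTiter-Glo luminescence after 72 h compound exposure at 37 degrees C. Cells: drug-selected KB-V1 line, DMEM phenol-red free plus 10% FBS. Compounds tested at multiple concentrations; normalized data fitted to concentration-effect curves.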
HT1080 IDH1KD tx: kills HT-1080 cells with IDH1 knockdown | HT-1080 IDH1 knockdown viability, ATP luminescence, 48 h | Potency, µM (series often up to 46.1 µM), for the others: at the top dose activity, negative = toxicity, actives largely listed as cytotoxic | 360,000 compounds, 2% hits;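 note: 0% = DMSO wells and -100% = cell-free medium wells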
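Luminescent ATP read-out (CellTiter-Glo, 10 min at room temperature) after 48 h compound exposure at 37 °C gave viability of IDH1-knockdown HT-1080 cells. Activity was normalised to DMSO and cell-free wells, then fitted as concentration-response curves.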
KB-3-1 tox: KB-3-1 parental cell cytotoxicity. KB-3-1 viability, CellTiter-Glo ATP luminescence, 72 h. Potency, µM (top dose mostly 46.1 µM), hits mostly cytotoxic. 400,000 compounds, 1.4% hits. AID 1347075; note: nearly all actives have a fitted effect of over 60% in size
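Using CellTiter-Glo luminescence, growth of non-resistant KB-3-1 adenocarcinoma cells is assessed 72 h after pin-tool compound addition at 37 °C. Normalized responses across the concentration series yield fitted curves.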
HT1080NT lethal: kills 2HG-producing HT-1080-NT fibrosarcoma cells; HT-1080-NT fibrosarcoma viability, CellTiter-Glo ATP luminescence, 48 h; Potency, µM (series often up to 46.1 µM), for the others: at the top dose activity, negative = less viability, most hits filed as cytotoxic; 360,000 compounds, 1.6% hits;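 note: NT is the 2HG producing partner of a matched IDH1 knockdown line; 0% = DMSO-treated cells and -100% = media-only wells without cells; nearly all actives have a fitted effect of over 55% in size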
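Fibrosarcoma NT cells, 750 per well in 5% FBS RPMI, were exposed to compound for 48 hours. Viability: CellTiter-Glo luminescence.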
Starred values were filed as active, the others as inactive; i = inactive; u = inconclusive; x = not tested or not shown; [ ] = remark or other dose. Calls come from the whole dose curve; as a rule, active = well fitted curve in the direction sought with a large enough effect; inconclusive = small, poorly fitted or top-dose-only effect, or another doubt; inactive = no such curve, though single readings can be large; an effect the other way counts as inactive or inconclusive. Unless noted, % is set by controls: 0 for no effect and ±100 for the full control effect; potency is the fitted concentration of half-maximal effect.

SMILES | TDP1 cell noCPT | TDP1 cell CPT | KB-V1 cytotox | HT1080 IDH1KD tx | KB-3-1 tox | HT1080NT lethal
CN(C)c1nc(OCCNC(=O)Nc2ccc(Cl)cc2)nc(N(C)C)n1 | -14% | -17% | u | 5% | i | 4%
O=S1(=O)c2c(F)cccc2OC(COCc2ccccc2)CN1C1CCCC1 (stereo unspecified) | 21µM* | u | i | -9% | i | -5%
COc1ccccc1N1CCN(C(=O)c2cc(S(=O)(=O)N3CCOCC3)ccc2C)CC1 | u | u | i | -2% | i | 0%
CS(=O)(=O)c1ccc(C(=O)OC2CCOC2=O)cc1[N+](=O)[O-] (stereo unspecified) | u | u | i | -21% | i | u
Cc1nc(SCC(=O)Nc2cc(C(N)=O)cc(C(N)=O)c2)c2c(C)c(C)sc2n1 | 8% | 5% | i | 10% | i | 2%
C/C(=N\NC(=O)c1cc(C)nc2ccccc12)c1ccccn1 | 0.73µM* | 1.5µM* | i | u | i | u
O=C1N(Cc2ccccc2)c2ccc(Cl)cc2C12OCCO2 | -4% | -8% | u | -17% | i | -18%
Cc1cc(C)c2[nH]c(=O)c(CN(Cc3cccs3)C(=S)NCC3CCCO3)cc2c1 (stereo unspecified) | 21µM* | u | u | -3% | i | -1%
Cc1nc2ccccc2c(=O)n1CCc1ccc(O)cc1 | -26% | -5% | i | 18% | i | 27%
Cc1cc(/C=N/NC(=O)c2cc3ccccc3o2)c(C)n1C | 23µM* | 15µM* | i | -17% | i | -17%
O=C(NCc1cccs1)c1ccc(CSc2nc3cccnc3n2Cc2ccccc2F)cc1 | 23µM* | u | i | x | i | x
COc1ccc(NC(=O)C2CCN(C(=O)c3sc4nc[nH]c(=O)c4c3C)CC2)cc1Cl | -28% | -9% | x | x | x | x
COc1ccc(S(=O)(=O)N2CCCCC2)cc1NCC(=O)Nc1ccc(C)cc1 | 9.2µM* | 16µM* | u | -10% | i | -20%
O=C(Nc1ccc(F)cc1)C(CCc1ccccc1)N1CCN(C(=O)c2ccco2)CC1 (stereo unspecified) | u | u | u | -3% | i | -3%
CCOc1ccc(-c2csc(/C(C#N)=C\c3ccc(O)c([N+](=O)[O-])c3)n2)cc1 | 4.6µM* | 3.7µM* | 5.2µM* | u | 21µM* | 15µM*
CCN(C(=O)C1CCCN(c2ncnc3c2nc2n3CCCCC2)C1)c1cccc(C)c1 (stereo unspecified) | 5.8µM* | 12µM* | u | x | u | x
CCOc1ccccc1C1C(C(=O)OC)=C(N)OC2=C1C(=O)CCC2 (stereo unspecified) | -11% | -20% | i | 5% | i | 0%
O.O.O.O.O.O.O.O=S(=O)([O-])[O-].[Co+2] | -17% | -23% | x | x | x | x
Cc1ccc(S(=O)(=O)N2CCN(CC(=O)Nc3ccc(N4CCOCC4)cc3)CC2)cc1C | -1% | -11% | u | 6% | i | 5%
Cc1cccc(COCC(Cc2ccccc2)N2CCN(C(=O)c3ccc(C(F)(F)F)cc3)CCC2=O)c1 (stereo unspecified) | 21µM* | 23µM* | 12µM* | -29% | 21µM* | -2%
COc1ccc(CCNC(=O)c2cc3c(=O)[nH]c4ccc(C)cc4c3s2)cc1OC | 12µM* | 13µM* | i | x | i | x
CCc1nc2ccc(C(=O)NCCOc3ccc(OC)cc3)cn2c1N(C=O)Cc1ccc(OC)cc1 | u | 23µM* | i | -4% | i | 1%
NC(=O)CC(NC(=O)c1ccc(Br)cc1)c1ccc(N2CCC(Cc3ccccc3)CC2)c([N+](=O)[O-])c1 (stereo unspecified) | -73% | 16µM* | i | u | u | -23%
COCCNC(=O)C1(C)CCCN(C(=O)c2cccc(OC(F)(F)F)c2)C1 (stereo unspecified) | -12% | 10% | i | 25% | i | 10%
CC(C)Oc1cccc(C(=O)Nc2ccc3oc(-c4cccc(Cl)c4)nc3c2)c1 | 16µM* | u | i | x | i | x
SMILES | TDP1 cell noCPT | TDP1 cell CPT | KB-V1 cytotox | HT1080 IDH1KD tx | KB-3-1 tox | HT1080NT lethal
O=C(C1CCCN(S(=O)(=O)c2cccc3nsnc23)C1)N1CCN(c2ccccc2)CC1 (stereo unspecified) | 21µM* | 16µM* | i | x | u | x
CCC(=O)Nc1ccc(/C(C)=N\NS(=O)(=O)c2ccc(C)cc2)cc1 | -1% | -1% | i | 2% | i | 0%
COc1ccc(C(=O)CN2C(=O)C(C)(C)Oc3ccc(C(=O)N4CCCCCC4)cc32)cc1 | u | u | 18µM* | 3% | i | -1%
CN(C)c1ccc(C(=O)/C=C/c2cccnc2)cc1 | u | u | u | u | 18µM* | u
CCOC(=O)N1CCC(NC(=O)c2oc3c(C)c(C)ccc3c2C)CC1 | u | 21µM* | u | 0% | i | 5%
C=CCC[C@H](Cc1ccc(F)cc1)C(=O)OC[C@@H](NC(=O)[C@@H](CC=C)CC(=O)N(CCO)Cc1ccccc1)C(C)(C)C | u | 26µM* | u | u | u | u
COc1cc2c(cc1OC)-c1cc3nc4ccccc4nc3n1C(C)(C)C2 | 8.4µM* | 12µM* | x | x | x | x
CCOC(=O)C1=C(CSc2nc3ccccc3s2)NC(=O)NC1c1cccc([N+](=O)[O-])c1 (stereo unspecified) | u | 18µM* | i | u | i | u

Source: PubChem
